Here are results for ten compounds from PubChem BioAssay (NCI).

The nature of assay [1]: NCI Yeast Anticancer Drug Screen. Data for the rad50 strain (AID 155).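 Further: 0% = growth of vehicle-only cultures of the same strain.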 Conditions: S. cerevisiae rad50 strain growth inhibition, active compounds read high. The procedure, abridged: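 Yeast carrying a defined DNA repair defect were exposed to test compounds, and growth was compared with vehicle-treated controls to give percent inhibition.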
Assay [2] in a line: NCI Yeast Anticancer Drug Screen. Data for the mec2-1 strain (AID 157). Conditions: S. cerevisiae mec2-1 strain, active compounds read high. The procedure, abridged: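 Strain: mec2-1 (DNA repair/cell cycle alteration). Compound exposure, then growth measured; inhibition expressed relative to vehicle.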
Assay [3] in a line: NCI Yeast Anticancer Drug Screen. Data for the sgs1 mgt1 strain (AID 161).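 Further: 0% = growth of cultures given vehicle only.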 To be noted: S. cerevisiae sgs1 mgt1 strain, active compounds read high. The procedure, abridged: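 Read-out: growth inhibition vs vehicle controls. Cells: mutant yeast strain deficient in DNA damage repair.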
Assay [4] in a line: NCI Yeast Anticancer Drug Screen. Data for the cln2 rad14 strain (AID 165).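 Further: 0% = growth equal to vehicle treated cultures.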 To be noted: S. cerevisiae cln2 rad14 strain, active compounds read high. In outline:
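Compounds are applied to the cln2 rad14 yeast strain, and growth is then compared with that of vehicle-treated cultures to give inhibition.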

Assay [5] can be described thus: NCI Yeast Anticancer Drug Screen. Data for the bub3 strain (AID 167). Conditions: S. cerevisiae bub3 mutant strain, active compounds read high. The procedure, abridged:
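Compounds were applied to a genetically altered yeast strain carrying a cell-cycle control defect. Growth inhibition was scored against vehicle-treated controls.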

The nature of assay [6]: NCI Yeast Anticancer Drug Screen. Data for the mlh1 rad18 strain (AID 175). To be noted: S. cerevisiae mlh1 rad18 strain growth inhibition, active compounds read high. The procedure, abridged:
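Read-out is yeast growth inhibition, calculated against vehicle-only controls. The compound was applied to a strain engineered with DNA damage repair alterations.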

Setting [7] is: at 5.0 µM (retest, dose inferred, filed as 0.5).
Where [8] appears, read: at 50.0 µM (retest, dose inferred, filed as 5.0).

Each structure is given as a SMILES string. Compounds without any hit were thinned out: in the full panel of roughly 79,000, 15% have a hit. Values without a mark were called inactive. Calls of active or inactive are those of the source. No stated cut-off is given here; in the data, active means growth inhibition above about 70%; inactive means the rest.

For the compound `Cc1cc(N(CCCl)CCCl)ccc1C=Nc1ccc(-c2csc(Cc3ccccc3)n2)c(Cl)c1`, the growth inhibition in assay [1] (setting [7]) was 5%; in assay [1] (setting [8]) it was 89% (active); in assay [1] (at 50.0 µM), 92.7% (active); in assay [2] (setting [7]), -7%; in assay [2] (setting [8]), 96% (active); in assay [2] (at 50.0 µM), 94.5% (active). The growth inhibition was 2% in assay [3] (setting [7]); 97% (active) in assay [3] (setting [8]); 94.2% (active) in assay [3] (at 50.0 µM); -18% in assay [4] (setting [7]); 91% (active) in assay [4] (setting [8]); 91.1% (active) in assay [4] (at 50.0 µM). The growth inhibition in assay [5] (setting [7]) is 6%; in assay [5] (setting [8]), 94% (active); in assay [5] (at 50.0 µM) it was 89.2% (active); in assay [6] (setting [7]), -17%; in assay [6] (setting [8]), 94% (active); in assay [6] (at 50.0 µM), 93.7% (active).

Regarding `C/C=C1/C(=O)O[C@]23C=C[C@@H]4C(C(=O)OC)=CO[C@H](O[C@@H]12)[C@@H]43`, the growth inhibition in assay [1] (setting [7]) is 28%; in assay [1] (setting [8]) it was 82% (active); in assay [1] (at 50.0 µM) it was 91.9% (active); in assay [2] (setting [7]), 41%; in assay [2] (setting [8]), 98% (active); in assay [2] (at 50.0 µM), 93.8% (active). The growth inhibition in assay [3] (setting [7]) was 63%; in assay [3] (setting [8]), 98% (active); in assay [3] (at 50.0 µM) it was 93.6% (active); in assay [4] (setting [7]), 32%; in assay [4] (setting [8]), 64%; in assay [4] (at 50.0 µM), 89.5% (active). The growth inhibition in assay [5] (setting [7]) was 61%; in assay [5] (setting [8]), 96% (active); in assay [5] (at 50.0 µM), 92.5% (active); in assay [6] (setting [7]) it was 88% (active); in assay [6] (setting [8]), 98% (active); in assay [6] (at 50.0 µM) it was 66%.

As to `CC(=O)NNc1ccccc1`, the growth inhibition in assay [1] (setting [7]) was 6%; in assay [1] (setting [8]) it was 44%; in assay [1] (at 50.0 µM), 62.5%; in assay [2] (setting [7]), 2%; in assay [2] (setting [8]) it was 52%; in assay [2] (at 50.0 µM) it was 66.2%. For the same compound, the growth inhibition was 9% in assay [3] (setting [7]); 53% in assay [3] (setting [8]); 68.3% in assay [3] (at 50.0 µM); 2% in assay [4] (setting [7]); 65% in assay [4] (setting [8]); 40% in assay [4] (at 50.0 µM). Moreover, the growth inhibition in assay [5] (setting [7]) is 7%; in assay [5] (setting [8]), 89% (active); in assay [5] (at 50.0 µM), 87% (active); in assay [6] (setting [7]), 14%; in assay [6] (setting [8]), 84% (active); in assay [6] (at 50.0 µM) it was 90.7% (active).

Turning to `O=C(O)c1cccc2cccc(C(=O)O)c12.[Hg]`, the growth inhibition in assay [1] (setting [7]) is 99% (active); in assay [1] (setting [8]), 99% (active); in assay [1] (at 50.0 µM), 99.4% (active); in assay [2] (setting [7]), 100% (active); in assay [2] (setting [8]), 100% (active); in assay [2] (at 50.0 µM) it was 99.5% (active). Moreover, the growth inhibition was 100% (active) in assay [3] (setting [7]); 99% (active) in assay [3] (setting [8]); 99.7% (active) in assay [3] (at 50.0 µM); 99% (active) in assay [4] (setting [7]); 99% (active) in assay [4] (setting [8]); 98.5% (active) in assay [4] (at 50.0 µM). Also, the growth inhibition in assay [5] (setting [7]) is 99% (active); in assay [5] (setting [8]), 99% (active); in assay [5] (at 50.0 µM), 99.2% (active); in assay [6] (setting [7]), 99% (active); in assay [6] (setting [8]), 99% (active); in assay [6] (at 50.0 µM) it was 99.6% (active).

As to `O=C(C[n+]1ccccc1)C1CCc2ccccc2C1` (stereo not given), the growth inhibition in assay [1] (setting [7]) was -3%; in assay [1] (setting [8]) it was -4%; in assay [1] (at 50.0 µM), 9.25%; in assay [2] (setting [7]), 0%; in assay [2] (setting [8]) it was -2%; in assay [2] (at 50.0 µM), 5.7%. The growth inhibition in assay [3] (setting [7]) is -1%; in assay [3] (setting [8]), 0%; in assay [3] (at 50.0 µM), -1.5%; in assay [4] (setting [7]), 0%; in assay [4] (setting [8]), -5%; in assay [4] (at 50.0 µM) it was 39%. Further, the growth inhibition in assay [5] (setting [7]) was -2%; in assay [5] (setting [8]) it was -3%; in assay [5] (at 50.0 µM) it was -21.1%; in assay [6] (setting [7]), -6%; in assay [6] (setting [8]) it was -6%; in assay [6] (at 50.0 µM), 3.2%.

Consider `CCC[CH2][Sn]([CH2]CCC)([N]=C=S)[N]=C=S`, for which the growth inhibition in assay [1] (setting [7]) is 85% (active); in assay [1] (setting [8]), 97% (active); in assay [1] (at 50.0 µM) it was 97.9% (active); in assay [2] (setting [7]), 92% (active); in assay [2] (setting [8]), 98% (active); in assay [2] (at 50.0 µM), 98% (active). The growth inhibition was 92% (active) in assay [3] (setting [7]); 98% (active) in assay [3] (setting [8]); 98% (active) in assay [3] (at 50.0 µM); 87% (active) in assay [4] (setting [7]); 97% (active) in assay [4] (setting [8]); 97.3% (active) in assay [4] (at 50.0 µM). Moreover, the growth inhibition in assay [5] (setting [7]) is 94% (active); in assay [5] (setting [8]) it was 97% (active); in assay [5] (at 50.0 µM) it was 98.4% (active); in assay [6] (setting [7]) it was 93% (active); in assay [6] (setting [8]) it was 98% (active); in assay [6] (at 50.0 µM), 98.1% (active).

Consider `O=C(O)C(Br)C(Br)C(=O)O.[Ag]` (stereo not given), for which the growth inhibition in assay [1] (setting [7]) is 99% (active); in assay [1] (setting [8]), 99% (active); in assay [1] (at 50.0 µM) it was 98.8% (active); in assay [2] (setting [7]), 100% (active); in assay [2] (setting [8]), 100% (active); in assay [2] (at 50.0 µM), 99.3% (active). The growth inhibition is 99% (active) in assay [3] (setting [7]); 100% (active) in assay [3] (setting [8]); 98.7% (active) in assay [3] (at 50.0 µM); 97% (active) in assay [4] (setting [7]); 99% (active) in assay [4] (setting [8]); 99.1% (active) in assay [4] (at 50.0 µM). In addition, the growth inhibition was 99% (active) in assay [5] (setting [7]); 99% (active) in assay [5] (setting [8]); 98.8% (active) in assay [5] (at 50.0 µM); 99% (active) in assay [6] (setting [7]); 99% (active) in assay [6] (setting [8]); 99.2% (active) in assay [6] (at 50.0 µM).

Turning to `CC(=O)c1ccccc1O.CO.CO.[Cl][Ta][Cl]`, the growth inhibition is 1% in assay [1] (setting [7]); 1% in assay [1] (setting [8]); -13% in assay [1] (at 50.0 µM); 15% in assay [2] (setting [7]); -7% in assay [2] (setting [8]); -5.75% in assay [2] (at 50.0 µM). The growth inhibition is -14% in assay [3] (setting [7]); 0% in assay [3] (setting [8]); -9.65% in assay [3] (at 50.0 µM); -7% in assay [4] (setting [7]); -6% in assay [4] (setting [8]); 33.9% in assay [4] (at 50.0 µM). Besides, the growth inhibition in assay [5] (setting [7]) was -1%; in assay [5] (setting [8]), -5%; in assay [5] (at 50.0 µM) it was 3.45%; in assay [6] (setting [7]), -6%; in assay [6] (setting [8]), 1%; in assay [6] (at 50.0 µM), -10.2%.

For the compound `ClCCN(CCCl)c1ccc(C2N(Cc3ccc(Cl)cc3)CCN2Cc2ccc(Cl)cc2)cc1`, the growth inhibition in assay [1] (setting [7]) was 25%; in assay [1] (setting [8]), 86% (active); in assay [1] (at 50.0 µM), 79.4% (active); in assay [2] (setting [7]), 44%; in assay [2] (setting [8]), 85% (active); in assay [2] (at 50.0 µM) it was 60.5%. Moreover, the growth inhibition in assay [3] (setting [7]) was 53%; in assay [3] (setting [8]), 94% (active); in assay [3] (at 50.0 µM), 80.9% (active); in assay [4] (setting [7]) it was 13%; in assay [4] (setting [8]), 85% (active); in assay [4] (at 50.0 µM) it was 46.9%. Moreover, the growth inhibition in assay [5] (setting [7]) was 22%; in assay [5] (setting [8]) it was 71% (active); in assay [5] (at 50.0 µM) it was 48%; in assay [6] (setting [7]) it was 76% (active); in assay [6] (setting [8]) it was 97% (active); in assay [6] (at 50.0 µM) it was 79.5% (active).

In the case of `C[CH2][Sn]([Br])([CH2]C)[c]1ccccc1CN(C)C`, the growth inhibition in assay [1] (setting [7]) is 30%; in assay [1] (setting [8]) it was 76% (active); in assay [1] (at 50.0 µM) it was 46.2%; in assay [2] (setting [7]), 23%; in assay [2] (setting [8]), 69%; in assay [2] (at 50.0 µM), 65.5%. Besides, the growth inhibition is 9% in assay [3] (setting [7]); 77% (active) in assay [3] (setting [8]); 87.8% (active) in assay [3] (at 50.0 µM); 34% in assay [4] (setting [7]); 53% in assay [4] (setting [8]); 71.2% (active) in assay [4] (at 50.0 µM). Further, the growth inhibition in assay [5] (setting [7]) is 11%; in assay [5] (setting [8]) it was 78% (active); in assay [5] (at 50.0 µM), 86.8% (active); in assay [6] (setting [7]) it was 22%; in assay [6] (setting [8]), 79% (active); in assay [6] (at 50.0 µM), 86.7% (active).
